# eIF4E-4G inh: eIF4E/eIF4G interaction inhibition in translation initiation. AID 782. TR-FRET eIF4E-eIF4GI(517-606) binding, 2 h. actives 0.37% (n = 220,000). P63073+Q04637. inhibition, % at 21.7 µM;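 active = inhibition above about 30%, limit read from the data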;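 note: 0% = full FRET control wells and 100% = background wells lacking eIF4GI fragment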
# TNF necrop inh: blocks TNF-alpha induced death of Jurkat FADD-/- cells; actives 0.068% (n = 220,000); AID 463075; activation (protection from cell death), % at 10 µM; Jurkat FADD-/- TNF necroptosis rescue, ATP luminescence, 24 h; 0 = TNF only, 100 = no-TNF cells;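 active = activation, meaning protection from cell death, of at least 50% relative to plate controls; inactive = activation below 50%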;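 note: necroptosis triggered by 40 ng/mL TNF-alpha added together with compound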
# EBV gp42 inh: inhibitors of Epstein-Barr virus glycoprotein 42; Q1HVG2; Fluorescence polarization binding assay, mP read-out; inhibition, % (tested at 21.74 µM); actives 0.42% (n = 220,000); in the data active = inhibition above about 50%
# L929 necroptosis: L929 zVAD cell death inhibition; viability rescue, % at 10 µM; L929 zVAD necroptosis rescue, ATP luminescence, 24 h; with zVAD 60 µM; actives 0.38% (n = 220,000);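 active = activation, scaled between plate controls, above about 75%, limit read from the data; inactive = activation under that limit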;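 note: 0% = zVAD with DMSO and 100% = DMSO alone without zVAD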
# zVAD death conf: confirmed blocker of zVAD induced death in L929 cells; shares compounds with L929 necroptosis; activation (protection from necroptosis), % at 10 µM; L929 zVAD-induced necroptosis rescue, ATP luminescence, 24 h; actives 16% (n = 760);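 active = mean protection from necroptosis of at least 50% over duplicate tests; inactive = mean protection below 50%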;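 note: 0% = cells with zVAD alone and 100% = vehicle cells without zVAD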
# The depositor's hits bear a star; . = no result shown. Only some compounds are listed: those with a hit (about 1.2% of all), similar ones and a draw of the others.
SMILES,eIF4E-4G inh,TNF necrop inh,EBV gp42 inh,L929 necroptosis,zVAD death conf
Cc1ccc(C(=O)N2CCCC2)cc1S(=O)(=O)Nc1cccc(C)c1C,-2.3,-0.1,-5.7,0.9,.
CC(=O)c1cnc2cc(-c3ccccc3)nn2c1C,-1.3,-0.9,-7.7,81.7*,1.7
Cc1ccc(C(=O)Nc2cccc(C(F)(F)F)c2)cc1NC(=O)c1cnnc2ccccc12,3.3,1.5,-14.1,72.2,.
CCN1CCN(c2cc(C)c3cc(NC(=S)N4CCCC(C)C4)ccc3n2)CC1 (stereo unspecified),-0.4,4.9,0.0,1.2,.
CCN(CC)c1ccc(N/C(N)=N/c2nc(C(F)(F)F)cc(=O)[nH]2)cc1,2.7,-1.9,-20.6,91.2*,0.3
COc1ccc(C2C=C(c3ccccc3)Nc3ncnn32)cc1 (stereo unspecified),4.8,-0.8,-1.9,0.1,.
CCOC(=O)C1=NOC2C3CC(C12)C1C(=O)N(CCc2ccc(OC)c(OC)c2)C(=O)C31 (stereo unspecified),-1.8,2.2,-10.1,-0.5,.
c1ccc(CNc2ncnc3scc(-c4cccs4)c23)nc1,0.9,-5.6,-12.6,55.2,.
Cn1c(C(=O)NCc2ccccn2)cc2c(=O)n(C)c3ccccc3c21,-3.3,0.5,-18.7,88.9*,3.1
CC(=O)/C=C(\C)Nc1ccccc1O,4.5,12.3,-12.9,81.2*,8.6
C/C(=N\OCc1ccc(C#N)cc1)c1cc2ccccc2o1,-11.8,0.7,-12.4,78.4*,1.5
COc1ccc(CC(=O)Nc2ccc(-c3cn4ccc(C)cc4n3)cc2)cc1,-8.7,2.1,1.9,81.3*,23.6
Cc1cnc(NC(=O)c2ccco2)s1,4.3,-0.2,-22.5,83.0*,9.6
O=c1cc(-c2ccc(O)c(O)c2)oc2cc(O)cc(O)c12,2.5,0.4,8.0,84.6*,45.5
Cc1ccc(NC(=O)Nc2cnccn2)cc1Cl,1.2,1.7,-1.4,80.0*,2.3
COC(C(=O)Nc1ccc(S(=O)(=O)Nc2ccc(F)cc2)cc1)c1ccccc1 (stereo unspecified),-0.3,23.7,7.7,2.5,.
Cn1c(C(=O)NCCCN2CCOCC2)cc2c(=O)n(C)c3ccccc3c21,6.2,0.9,4.0,54.9,.
CC1CCCN(Cc2c(O)ccc3c(=O)c(-c4nc5ccccc5s4)c(N)oc23)C1 (stereo unspecified),1.9,-4.3,-19.1,78.0*,37.9
COc1cc(C2NC(=S)NC(C)=C2C(=O)Nc2cc(C)cc(C)c2)ccc1O (stereo unspecified),0.4,-1.9,-4.3,0.3,.
Cc1cc(Nc2ccccc2C(=O)O)n(-c2ccc([N+](=O)[O-])cc2)n1,-0.3,-0.7,-1.2,1.4,.
Cc1ccc(Nc2nc(OC(C(F)(F)F)C(F)(F)F)nc(N3CCOCC3)n2)cc1,-3.1,2.7,-10.5,88.2*,2.0
O=C(COC(=O)c1ccc(O)cc1)Nc1ccc(Cl)cc1,1.6,1.7,1.6,77.7*,20.9
Cc1cnc(NC(=O)c2cc3c(s2)CCCC3)s1,9.4,47.5,-9.0,79.1*,79.0*
CC(=O)Nc1ccc(NC(=O)Nc2ccc(C)c(C)c2)cc1,6.0,-2.6,-9.5,79.5*,1.2
CCN(CCO)c1ccc(N=Nc2cc(C)[nH]n2)cc1,-3.9,26.1,-58.3,85.2*,34.4
SMILES,eIF4E-4G inh,TNF necrop inh,EBV gp42 inh,L929 necroptosis,zVAD death conf
COc1ccc(C(=O)Nc2ncc(C)s2)cc1S(=O)(=O)N1CCCC1,1.4,13.0,-23.4,88.6*,1.7
CCc1nc(SCc2ccc(F)cc2)[nH]c(=O)c1C#N,3.9,0.5,-8.4,-0.1,.
O=C(c1cncs1)N1CCCC(CNS(=O)(=O)c2cccs2)C1 (stereo unspecified),0.3,1.0,2.8,9.1,.
c1ccc(Nc2nc(N3CCCCC3)nc(N3CCNCC3)n2)cc1,0.8,-1.7,-15.3,77.3*,2.0
COCCNC(=O)c1cc(Sc2nnc(C)s2)nc2ccccc12,-3.9,4.0,-6.3,75.5*,8.2
CC(C)CC(=O)Nc1nnc(CSCc2ccc(F)cc2)s1,1.9,3.0,-8.0,0.7,.
N=c1sccn1CC(=O)Nc1ccc([N+](=O)[O-])cc1Cl,-3.9,4.4,-22.0,0.2,.
COc1ccc(NC(=O)c2cc3cccc(OC)c3oc2=Nc2ccc(C(=O)O)cc2)cc1OC,-0.2,-5.7,3.0,82.1*,10.6
O=C1CNC(=S)N1CCc1ccccc1Cl,2.8,1.2,-10.0,0.0,.
Cc1cc(C[n+]2cc(Br)ccc2N)c2ncccc2c1,-12.9,7.3,-27.8,-1.0,.
CC(=O)c1c(C)nc(-c2ccc(Cl)cc2)nc1N,14.9,-1.3,-13.7,0.7,.
CC(=O)Nc1ccc(S(=O)(=O)N(CC(=O)Nc2cc(C)on2)Cc2ccc(F)cc2)cc1,-3.0,-1.5,-18.2,0.5,.
CN1CCN(CCCNC(=O)c2cc3c(=O)n(C)c4ccccc4c3s2)CC1,-0.9,2.1,-6.4,77.0*,23.8
O=C(Oc1ccc(Nc2ncnc3ccccc23)cc1)c1cccnc1,-0.6,-0.7,8.0,80.5*,1.1
Cc1cn(-c2cc(C(=O)Nc3ccc(C)c(NC(=O)C(=O)c4c[nH]c5ccccc45)c3)cc(C(F)(F)F)c2)cn1,-2.8,-10.1,-18.4,77.4*,70.8*
C/C(CC(=O)NC(C)C)=N\NC(=O)C(c1ccccc1)c1ccccc1,-0.8,29.6,-14.1,82.4*,40.3
CO/N=C\c1cc(C(=O)c2ccc(Cl)cc2Cl)cn1C,0.0,-2.9,1.4,0.0,.
C=C1C(=O)[C@@]23[C@H](O)C[C@@H]4C(C)(C)CC[C@H](O)[C@@]4(C)[C@@H]2CC[C@@H]1[C@H]3O,-3.2,-26.8,2.6,121.2*,78.1*
CCOC(=O)Cn1nc(C)c(NC(=O)COc2ccc(C)c(C)c2)c1C,-2.7,-0.8,-20.0,-0.9,.
OCc1ccccc1N=c1ssnc1Cl,-5.7,-0.3,-14.8,1.8,.
COc1ccc(NC(=O)Nc2nnc(C(C)C)s2)cc1,-0.5,-2.3,-7.2,95.3*,2.7
COc1ccc(Nc2nc(OC)nc(N3CCOCC3)n2)cc1,-0.3,1.2,-3.7,13.3,.
CC1(C)CC(=O)C=C(Nc2cc(-c3ccccc3)[nH]n2)C1,-2.4,12.3,-8.2,90.8*,24.0
Nc1cc(C(=O)N/N=C/c2cccc([N+](=O)[O-])c2)n[nH]c1=O,1.0,-0.2,-3.0,-0.8,.
Cc1[nH][nH]c(=O)c1C(c1c(C)[nH][nH]c1=O)c1cn(C)c2ccccc12,-2.3,-2.8,1.7,79.8*,23.3
O=C(Cc1ccc(Cl)cc1Cl)OCC(=O)N1CCN(C(=O)c2ccco2)CC1,1.8,0.2,-14.4,75.9*,2.5
CCn1c(=O)c(-c2nc3ccccc3[nH]2)c(O)c2ccccc21,1.1,-0.7,1.6,80.5*,1.4
Nc1c2c(=O)oc(-c3ccccc3)cc2nn1-c1ccccc1,3.2,-14.9,-10.8,90.2*,27.2
O=C(c1ccc([N+](=O)[O-])cc1)n1nc(-c2ccccc2)nc1NCc1ccccc1,13.2,-1.2,-0.9,47.6,.
O=C(N/N=C\c1cccc(Cl)c1)c1n[nH]c2c1CCCC2,2.9,6.3,-10.3,82.6*,27.5

# Assay outcomes from PubChem BioAssay.
